From the supplement of paper PMC10849652
The full data set covers some 7,900 targets. This sample favours those with a hit. About 0.6% of all pairs of compound and target were hits. Values without a mark were called inactive.

Columns and labels:
Test in all cases: log2 fold change, soluble protein after heating vs DMSO (PISA); higher = thermal stabilisation; K562 cells, 10 uM, 30 min; active = over 0.2 and 3.5 SD of the protein, either way, in both replicates (recomputed)
[1] = compound: NC(=O)Nc1cc(-c2cccc(F)c2)sc1C(=O)N[C@H]1CCCNC1
How it was run: (§1)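 Soluble protein was defined as the supernatant after 21,000xg for 90 min. It came from K562 cells at 2×10^6 cells/mL given 10 μM compound for 30 min, heated in aliquots for 3 min across 48°C-58°C, pooled, and extracted in PBS with 0.5% NP-40 at 4°C, and was quantified by TMTpro 16plex LC-MS/MS with equalised channel sums. Thermal stability against control samples, from duplicates, is reported as log2 fold change.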

[2] = compound: NC(=O)c1cnc(N[C@@H]2CCCC[C@@H]2N)nc1Nc1cccc(-n2nccn2)c1
How it was run: as §1

[3] = compound: NC1(c2ccc(-c3nc4ccn5c(=O)[nH]nc5c4cc3-c3ccccc3)cc2)CCC1
How it was run: as §1

[4] = compound: NCC(=O)Nc1ccc(-n2nc(C(F)(F)F)cc2-c2ccc3c(ccc4ccccc43)c2)cc1
How it was run: as §1

entinostat = compound: Nc1ccccc1NC(=O)c1ccc(CNC(=O)OCc2cccnc2)cc1 [entinostat]
How it was run: as §1

vorinostat = compound: O=C(CCCCCCC(=O)Nc1ccccc1)NO [vorinostat]
How it was run: as §1

citarinostat = compound: O=C(CCCCCCNC(=O)c1cnc(N(c2ccccc2)c2ccccc2Cl)nc1)NO [citarinostat]
How it was run: as §1

silmitasertib = compound: O=C(O)c1ccc2c(c1)nc(Nc1cccc(Cl)c1)c1ccncc12 [silmitasertib]
How it was run: as §1

[5] = compound: O=C1NC(=O)C(c2cnc3ccccn23)=C1c1cn2c3c(cc(F)cc13)CN(C(=O)N1CCCCC1)CC2
How it was run: as §1

[6] = compound: c1cc(OCCN2CCCCC2)cc(-c2n[nH]c3ccc(-c4nnc[nH]4)cc23)c1
How it was run: as §1

entospletinib = compound: c1cn2cc(-c3ccc4cn[nH]c4c3)nc(Nc3ccc(N4CCOCC4)cc3)c2n1 [entospletinib]
How it was run: as §1

Chain of UniProt Q99653 (Q99653 whole entry, looked up): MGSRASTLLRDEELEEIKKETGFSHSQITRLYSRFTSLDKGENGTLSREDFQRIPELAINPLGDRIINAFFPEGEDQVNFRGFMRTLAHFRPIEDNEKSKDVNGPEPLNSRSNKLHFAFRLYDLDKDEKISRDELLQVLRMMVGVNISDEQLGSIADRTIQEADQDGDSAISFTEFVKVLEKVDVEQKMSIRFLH
Chain of UniProt O00748 (O00748 whole entry, looked up): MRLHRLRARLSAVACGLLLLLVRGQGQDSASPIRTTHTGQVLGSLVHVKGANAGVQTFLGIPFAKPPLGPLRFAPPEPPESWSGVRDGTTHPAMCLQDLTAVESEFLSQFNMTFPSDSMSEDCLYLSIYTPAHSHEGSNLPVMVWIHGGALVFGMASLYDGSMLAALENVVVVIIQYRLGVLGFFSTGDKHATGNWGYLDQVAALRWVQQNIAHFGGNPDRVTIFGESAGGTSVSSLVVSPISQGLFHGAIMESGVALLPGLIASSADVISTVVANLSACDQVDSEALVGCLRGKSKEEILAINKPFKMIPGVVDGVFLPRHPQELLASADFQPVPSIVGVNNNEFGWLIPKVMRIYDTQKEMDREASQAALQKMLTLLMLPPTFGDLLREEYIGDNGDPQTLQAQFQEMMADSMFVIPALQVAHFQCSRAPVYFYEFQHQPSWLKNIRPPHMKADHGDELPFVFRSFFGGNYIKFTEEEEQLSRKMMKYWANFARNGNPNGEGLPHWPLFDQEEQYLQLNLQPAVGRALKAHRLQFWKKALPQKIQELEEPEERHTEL
Chain of UniProt Q9Y6H1 (Q9Y6H1 whole entry, looked up): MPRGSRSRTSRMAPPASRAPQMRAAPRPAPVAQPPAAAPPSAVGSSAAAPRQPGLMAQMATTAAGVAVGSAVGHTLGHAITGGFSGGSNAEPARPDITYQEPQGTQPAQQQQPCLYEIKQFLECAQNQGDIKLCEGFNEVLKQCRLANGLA
Chain of UniProt P68400 (P68400 whole entry, looked up): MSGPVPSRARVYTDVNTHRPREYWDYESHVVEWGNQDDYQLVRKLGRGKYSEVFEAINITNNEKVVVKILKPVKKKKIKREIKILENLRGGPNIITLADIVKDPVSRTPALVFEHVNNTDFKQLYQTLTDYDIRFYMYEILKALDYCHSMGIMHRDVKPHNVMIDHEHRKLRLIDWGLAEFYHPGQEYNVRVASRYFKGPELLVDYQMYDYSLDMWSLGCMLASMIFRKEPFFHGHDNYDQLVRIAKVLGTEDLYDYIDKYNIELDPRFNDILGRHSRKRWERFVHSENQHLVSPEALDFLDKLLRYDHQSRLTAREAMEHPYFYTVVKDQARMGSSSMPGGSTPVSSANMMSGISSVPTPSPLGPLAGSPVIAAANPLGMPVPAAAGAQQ
Chain of UniProt P51798 (P51798 whole entry, looked up): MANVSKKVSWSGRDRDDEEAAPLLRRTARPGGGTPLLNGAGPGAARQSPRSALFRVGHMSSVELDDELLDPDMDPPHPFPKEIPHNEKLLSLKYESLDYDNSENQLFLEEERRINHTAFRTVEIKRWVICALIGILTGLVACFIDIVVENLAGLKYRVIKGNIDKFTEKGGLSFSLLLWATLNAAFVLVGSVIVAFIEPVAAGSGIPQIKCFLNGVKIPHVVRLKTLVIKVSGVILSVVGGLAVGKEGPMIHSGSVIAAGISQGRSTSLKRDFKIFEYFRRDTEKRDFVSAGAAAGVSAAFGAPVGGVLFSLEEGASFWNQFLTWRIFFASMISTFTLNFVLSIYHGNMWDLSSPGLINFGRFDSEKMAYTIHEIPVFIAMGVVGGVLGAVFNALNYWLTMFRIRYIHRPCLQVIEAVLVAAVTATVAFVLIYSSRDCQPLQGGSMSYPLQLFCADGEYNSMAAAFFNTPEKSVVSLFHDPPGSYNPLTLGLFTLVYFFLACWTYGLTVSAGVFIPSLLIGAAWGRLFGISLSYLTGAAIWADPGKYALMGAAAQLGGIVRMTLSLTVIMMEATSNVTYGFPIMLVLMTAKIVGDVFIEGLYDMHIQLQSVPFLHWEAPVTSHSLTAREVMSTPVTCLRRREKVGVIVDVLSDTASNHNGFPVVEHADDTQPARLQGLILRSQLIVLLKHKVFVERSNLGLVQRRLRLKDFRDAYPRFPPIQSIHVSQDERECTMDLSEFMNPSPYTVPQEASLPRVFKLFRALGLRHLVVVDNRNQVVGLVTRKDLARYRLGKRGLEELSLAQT
Chain of UniProt P0C0L4 (P0C0L4 whole entry, looked up): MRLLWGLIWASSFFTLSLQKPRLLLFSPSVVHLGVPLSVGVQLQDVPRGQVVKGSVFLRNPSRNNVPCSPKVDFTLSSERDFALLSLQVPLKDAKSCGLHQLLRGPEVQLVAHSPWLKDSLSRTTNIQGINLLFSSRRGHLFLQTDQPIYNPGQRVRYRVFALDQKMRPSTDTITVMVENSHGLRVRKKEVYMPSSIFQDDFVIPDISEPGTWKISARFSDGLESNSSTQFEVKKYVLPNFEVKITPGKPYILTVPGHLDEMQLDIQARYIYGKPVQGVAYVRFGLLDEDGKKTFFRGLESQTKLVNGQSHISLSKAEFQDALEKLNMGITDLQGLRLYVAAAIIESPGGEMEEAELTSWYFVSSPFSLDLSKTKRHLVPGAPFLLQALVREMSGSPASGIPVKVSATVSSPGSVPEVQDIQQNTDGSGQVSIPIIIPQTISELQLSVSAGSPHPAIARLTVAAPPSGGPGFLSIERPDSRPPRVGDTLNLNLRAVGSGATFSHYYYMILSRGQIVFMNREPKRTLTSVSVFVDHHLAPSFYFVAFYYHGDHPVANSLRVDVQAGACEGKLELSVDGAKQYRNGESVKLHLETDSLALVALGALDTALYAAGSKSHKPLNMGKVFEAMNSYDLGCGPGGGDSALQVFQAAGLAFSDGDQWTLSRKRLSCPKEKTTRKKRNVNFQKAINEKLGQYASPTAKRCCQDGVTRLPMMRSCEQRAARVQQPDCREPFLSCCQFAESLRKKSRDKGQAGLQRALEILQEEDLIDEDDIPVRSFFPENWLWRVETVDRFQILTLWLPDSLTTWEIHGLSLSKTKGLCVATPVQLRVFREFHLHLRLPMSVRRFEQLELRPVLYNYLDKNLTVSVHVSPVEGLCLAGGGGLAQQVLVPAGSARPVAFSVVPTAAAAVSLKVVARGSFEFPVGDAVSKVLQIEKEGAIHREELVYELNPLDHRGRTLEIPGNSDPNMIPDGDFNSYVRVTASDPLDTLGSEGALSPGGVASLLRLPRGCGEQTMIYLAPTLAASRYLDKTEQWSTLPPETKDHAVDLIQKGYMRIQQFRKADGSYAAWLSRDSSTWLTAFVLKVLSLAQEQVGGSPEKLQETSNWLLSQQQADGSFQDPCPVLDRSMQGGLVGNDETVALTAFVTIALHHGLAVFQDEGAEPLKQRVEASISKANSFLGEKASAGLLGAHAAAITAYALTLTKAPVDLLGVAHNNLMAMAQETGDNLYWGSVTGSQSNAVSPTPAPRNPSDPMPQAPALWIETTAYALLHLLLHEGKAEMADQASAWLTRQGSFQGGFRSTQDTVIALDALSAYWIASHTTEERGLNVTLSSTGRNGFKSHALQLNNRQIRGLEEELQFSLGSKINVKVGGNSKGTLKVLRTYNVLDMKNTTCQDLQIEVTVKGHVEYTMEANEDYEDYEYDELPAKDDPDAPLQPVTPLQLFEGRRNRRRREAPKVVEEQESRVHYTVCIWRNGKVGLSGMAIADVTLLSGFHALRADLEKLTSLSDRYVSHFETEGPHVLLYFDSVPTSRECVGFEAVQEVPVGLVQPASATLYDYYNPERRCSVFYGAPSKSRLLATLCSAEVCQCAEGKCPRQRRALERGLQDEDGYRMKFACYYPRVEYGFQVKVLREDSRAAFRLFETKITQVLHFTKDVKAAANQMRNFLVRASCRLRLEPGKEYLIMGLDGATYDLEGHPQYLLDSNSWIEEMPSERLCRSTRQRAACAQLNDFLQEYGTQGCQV
Chain of UniProt Q96CF2 (Q96CF2 whole entry, looked up): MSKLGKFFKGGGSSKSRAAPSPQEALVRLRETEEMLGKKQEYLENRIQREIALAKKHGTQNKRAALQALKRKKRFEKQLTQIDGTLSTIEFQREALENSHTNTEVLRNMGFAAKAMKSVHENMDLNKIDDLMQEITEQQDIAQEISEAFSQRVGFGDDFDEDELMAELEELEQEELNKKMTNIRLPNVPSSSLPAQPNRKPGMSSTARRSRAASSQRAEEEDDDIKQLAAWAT
Chain of UniProt Q8IUI8 (Q8IUI8 whole entry, looked up): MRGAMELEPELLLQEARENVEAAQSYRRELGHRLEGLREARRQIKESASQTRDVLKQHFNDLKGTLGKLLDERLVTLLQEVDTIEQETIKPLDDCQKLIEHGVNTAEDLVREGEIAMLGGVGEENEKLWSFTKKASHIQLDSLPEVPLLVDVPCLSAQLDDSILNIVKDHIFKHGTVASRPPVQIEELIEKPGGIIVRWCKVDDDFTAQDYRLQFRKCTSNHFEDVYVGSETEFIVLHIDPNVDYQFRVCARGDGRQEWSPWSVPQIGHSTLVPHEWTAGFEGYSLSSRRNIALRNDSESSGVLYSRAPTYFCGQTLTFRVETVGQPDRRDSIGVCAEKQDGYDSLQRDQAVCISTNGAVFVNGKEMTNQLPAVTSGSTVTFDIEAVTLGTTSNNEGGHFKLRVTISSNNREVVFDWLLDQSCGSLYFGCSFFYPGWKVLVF
Chain of UniProt P41240 (P41240 whole entry, looked up): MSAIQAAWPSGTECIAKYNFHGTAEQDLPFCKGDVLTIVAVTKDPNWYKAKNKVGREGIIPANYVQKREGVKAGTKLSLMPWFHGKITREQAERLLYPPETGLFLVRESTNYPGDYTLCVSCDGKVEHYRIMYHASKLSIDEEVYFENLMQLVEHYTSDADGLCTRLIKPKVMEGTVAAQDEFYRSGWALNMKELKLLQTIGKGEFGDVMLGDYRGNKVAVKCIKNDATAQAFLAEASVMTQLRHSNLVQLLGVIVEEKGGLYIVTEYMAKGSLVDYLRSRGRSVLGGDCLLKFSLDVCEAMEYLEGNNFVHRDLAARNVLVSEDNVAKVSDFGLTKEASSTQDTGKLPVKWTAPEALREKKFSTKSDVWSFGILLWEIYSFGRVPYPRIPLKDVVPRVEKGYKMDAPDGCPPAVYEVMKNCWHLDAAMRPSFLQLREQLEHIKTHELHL

Row | Target | log2 fold change [1] | log2 fold change [2] | log2 fold change [3] | log2 fold change [4] | log2 fold change (entinostat) | log2 fold change (vorinostat) | log2 fold change (citarinostat) | log2 fold change (silmitasertib) | log2 fold change [5] | log2 fold change [6] | log2 fold change (entospletinib)
1 | C9orf64 (UniProt Q5T6V5) | 0 | -0.155 | -0.338 | -0.02 | 0.088 | 0.167 | 0.064 | 0.037 | 0.012 | -0.106 | 0.009
2 | COX5B (UniProt P10606) | 0.041 | 0.031 | 0.053 | -0.015 | -0.006 | -0.151 | 0.02 | -0.04 | -0.131 | 0.034 | 0.005
3 | CHMP4C (UniProt Q96CF2) | -0.003 | -0.005 | -0.089 | -0.043 | 0.041 | 0.02 | -0.138 | 0.028 | -0.22 | 0.052 | 0.036
4 | CPSF7 isoform 3 (UniProt Q8N684) | -0.063 | 0.025 | 0.027 | 0.013 | -0.023 | 0.01 | 0.001 | -0.069 | 0.054 | -0.035 | -0.011
5 | CDC25B isoform 4 (UniProt P30305) | -0.04 | -0.07 | -0.157 | 0.088 | 0.047 | 0.071 | 0.115 | 0.054 | 0.014 | -0.123 | -0.013
6 | COMT (UniProt P21964) | -0.052 | 0.356 (active) | -0.015 | -0.022 | -0.022 | -0.054 | 0.052 | -0.057 | -0.086 | 0.015 | 0.017
7 | CASP2 (UniProt P42575) | -0.317 | -0.047 | -0.099 | 0.065 | 0.017 | 0.13 | 0.058 | 0.051 | -0.008 | -0.032 | -0.004
8 | CSK (UniProt P41240) | 0.318 (active) | -0.084 | -0.156 | -0.083 | 0.006 | 0.023 | 0.03 | 0.046 | -0.048 | -0.014 | 0.013
9 | CBX5 (UniProt P45973) | -0.066 | -0.027 | -0.025 | -0.106 | 0.025 | 0.113 | 0.041 | -0.016 | -0.073 | -0.021 | 0.01
10 | CHCHD2 (UniProt Q9Y6H1) | -0.039 | -0.011 | 0.022 | 0.012 | -0.01 | 0.005 | 0.018 | 0.009 | -0.13 | -0.008 | 0.028
11 | C16orf58 (UniProt Q96GQ5) | -0.047 | -0.05 | -0.111 | -0.08 | 0.001 | 0.026 | 0.034 | 0.032 | -0.027 | -0.017 | 0.011
12 | CELF2 isoform 3 (UniProt O95319) | -0.047 | 0.009 | 0.017 | -0.017 | -0.048 | -0.044 | 0 | 0.051 | 0.102 | -0.021 | 0.009
13 | CRLF3 (UniProt Q8IUI8) | 0.016 | -0.233 | -0.165 | -0.105 | 0.025 | -0.023 | 0.047 | 0.104 | -0.003 | -0.057 | 0.089
14 | C4A (UniProt P0C0L4) | -0.024 | -0.016 | -0.129 | 0 | 0.021 | 0.265 | -0.071 | 0.059 | 0.038 | 0.146 | 0.149
15 | CES2 isoform 4 (UniProt O00748) | 0.116 | 0.017 | -0.051 | 0.095 | -0.083 | -0.017 | -0.083 | 0.076 | 0.027 | -0.016 | 0.02
16 | CD53 (UniProt P19397) | -0.15 | 0.196 | 0.133 | 0.014 | -0.044 | -0.219 | 0.013 | -0.046 | -0.037 | -0.12 | 0.073
17 | CDC42BPB (UniProt Q9Y5S2) | -0.205 | 0.054 | -0.254 | -0.012 | 0.155 | 0.06 | 0.085 | -0.087 | -0.057 | -0.201 | -0.245
18 | CIZ1 (UniProt Q9ULV3) | -0.031 | -0.087 | -0.053 | -0.022 | -0.032 | 0.036 | 0.023 | 0.026 | 0.074 | -0.045 | -0.012
19 | CLCN7 (UniProt P51798) | -0.009 | -0.162 | -0.674 (active) | -0.048 | 0.07 | 0.054 | 0.107 | 0.036 | 0.021 | -0.078 | -0.007
20 | CD81 (UniProt P60033) | -0.051 | 0.222 | 0.21 | 0.231 | -0.028 | -0.074 | 0.065 | 0.052 | 0.066 | -0.166 | 0.019
21 | CHP1 (UniProt Q99653) | -0.1 | 0.014 | -0.104 | 0.19 | -0.012 | -0.066 | 0.001 | 0.061 | -0.054 | 0.011 | 0.044
22 | C1D (UniProt Q13901) | 0.187 | 0.322 (active) | 0 | 0.033 | -0.012 | 0.116 | 0.067 | 0.072 | 0.003 | 0.008 | -0.043
23 | CLSPN (UniProt Q9HAW4) | -0.015 | -0.009 | -0.003 | -0.013 | -0.048 | -0.028 | 0.026 | 0.053 | -0.062 | -0.086 | 0.057
24 | CDK1 (UniProt P06493) | -0.036 | 0.004 | -0.068 | -0.047 | 0 | 0.05 | 0.051 | – | -0.079 | -0.032 | -0.024
25 | CCNDBP1 (UniProt O95273) | 0.046 | -0.027 | -0.091 | 0.069 | -0.036 | -0.069 | 0.05 | 0.087 | – | -0.084 | 0.029
26 | CSNK2A1 (UniProt P68400) | -0.062 | 0.014 | 0.007 | 0.05 | -0.015 | 0.046 | -0.013 | – | -0.027 | -0.045 | 0.113
27 | CHST10 (UniProt O43529) | 0.059 | 0.023 | -0.142 | – | 0.048 | 0.015 | – | -0.059 | -0.032 | – | –
28 | CDKN1B (UniProt P46527) | -0.154 | 0.178 | 0.017 | -0.177 | 0.046 | -0.01 | – | -0.072 | -0.01 | – | –
